SMILES strings stand for the structures. Where “and” joins values, the source holds several entries; their conditions need not be identical. Identical values can stand only once. Records with an inconclusive call do not appear. Some compounds were tested as several samples or in several runs, with calls that do not always agree. Calls of active or inactive are those of the source. Unless noted, calls follow the shape of the dose curve; as a rule, active = well fitted curve in the direction sought with a large enough effect in the repeat runs; inconclusive = weak or mixed curves; inactive = no such curve, though single readings can be large; an effect the other way counts as inactive or inconclusive.

Our source for the Potency values is PubChem BioAssay (Tox21).

Assay [1] addresses Retinoic acid receptor RXR-alpha (Homo sapiens) (UniProt P19793). In words: qHTS assay to identify small molecule agonists of the RXR signaling pathway (AID 1159527; calls by dose curve; also: nearly all actives have a fitted effect of over 35% in size; also: potency is read from the fitted curve at half-maximal effect). A digest of the protocol:
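Compounds in DMSO were added to RXR-alpha-UAS-bla HEK 293T cells kept in 2% charcoal-stripped serum, and incubated 16 hr at 37 C with 5% CO2. Reporter signal came from a 2 hr B/G FRET substrate step.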

A short description of assay [2]: qHTS assay to identify small molecule agonists of the RXR signaling pathway - cell viability counter screen (AID 1159529). Also: nearly all actives have a fitted effect of over 50% in size. Also: potency is read from the fitted curve at half-maximal effect. A digest of the protocol:
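Counter screen: CellTiter-Glo luminescence. Cells: RXR-alpha-UAS-bla HEK 293T. Medium: 2% charcoal-stripped FBS. Treatment: 16 h, 37 C. Reagent incubation: 30 min, RT.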
A general note: In qHTS, concentration-response curves come from the screen itself.

Assay [3] can be described thus: qHTS assay to identify small molecule antagonists of the retinoid acid receptor (RAR) signaling pathway - cell viability counter screen (AID 1159551). Also: nearly all actives have a fitted effect of over 35% in size. A digest of the protocol: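 Retinol-stimulated (1 uM final) C3RL4 cells, compound 6 h, 37 C; readout CellTiter-Glo luminescence (ATP) after 30 min RT incubation.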
A short description of assay [4]: qHTS assay to identify small molecule antagonists of the retinoic acid receptor (RAR) signaling pathway (AID 1159552; also: nearly all actives have a fitted effect of over 50% in size). A digest of the protocol:
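Antagonism of retinol-induced RARE reporter activity was measured in C3RL4 cells. Exposure to compounds and 1 uM final retinol lasted 6 hr at 37 C, with luminescence as endpoint.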

A short description of assay [5]: qHTS assay to identify small molecule agonists of the retinoic acid receptor (RAR) signaling pathway (AID 1159553). Also: potency is read from the fitted curve at half-maximal effect. The settings on record: C3RL4 RARE luciferase reporter, agonist, 6 h; activation: at 73.3 µM (top of the series) unless noted. A digest of the protocol: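 Reporter readout comes from luciferase under RARE control in C3RL4 cells; compound exposure lasts 6 hr at 37 C in 5% CO2, and luminescence is recorded following a 30 min room-temperature incubation with reagent.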

Sequence of Retinoic acid receptor RXR-alpha (Homo sapiens) (P19793 whole entry, looked up): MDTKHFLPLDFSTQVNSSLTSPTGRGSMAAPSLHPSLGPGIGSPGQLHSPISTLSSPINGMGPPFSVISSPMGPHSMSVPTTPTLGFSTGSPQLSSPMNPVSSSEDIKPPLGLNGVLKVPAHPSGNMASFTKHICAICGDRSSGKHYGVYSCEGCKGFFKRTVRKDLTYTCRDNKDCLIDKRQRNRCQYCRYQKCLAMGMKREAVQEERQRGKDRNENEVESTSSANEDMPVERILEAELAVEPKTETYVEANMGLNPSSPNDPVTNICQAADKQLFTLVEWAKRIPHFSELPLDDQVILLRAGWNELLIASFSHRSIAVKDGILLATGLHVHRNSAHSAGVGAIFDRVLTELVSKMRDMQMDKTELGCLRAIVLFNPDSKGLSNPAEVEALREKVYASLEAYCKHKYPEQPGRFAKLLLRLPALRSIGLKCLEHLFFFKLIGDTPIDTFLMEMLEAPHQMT

As for `CCN(CC)C(=O)SCc1ccc(Cl)cc1`, the Potency result in assay [1], in assay [2], in assay [3] and in assay [4] was “inactive” throughout.
As for `O=C(O)C(F)(F)C(F)(F)C(F)(F)C(F)(F)C(F)(F)C(F)(F)C(F)(F)F`, the Potency result in assay [1], in assay [2] and in assay [3] was “inactive” each time.
In the case of `CCC(C)(C)c1ccc(O)cc1`, the Potency result in assay [1], in assay [2] and in assay [3] was “inactive” in each case.
`CC(C)c1ccc(CO)cc1`: the Potency result in assay [1], in assay [2], in assay [3], in assay [4] and in assay [5] was “inactive” in each case.
`Cc1ccc2c(c1N)C(=O)c1ccccc1C2=O`: the Potency entry in assay [1], in assay [2], in assay [3] and in assay [4] was “inactive” in each case. The Potency in assay [5] is 1.7 µM (active) and 1.93 µM (active).
`CNC(=O)Oc1cccc2c1OC(C)(C)O2`: the Potency entry in assay [1], in assay [2] and in assay [3] was “inactive” in each case.
Consider `CCCCC(CC)COC(=O)Cl` (stereo not given), for which the Potency result in assay [1], in assay [2], in assay [3], in assay [4] and in assay [5] was “inactive” throughout.
As for `CCC(C)(c1ccc(O)cc1)c1ccc(O)cc1`, the Potency entry in assay [1], in assay [2] and in assay [3] was “inactive” throughout.
As for `C=C(C)C(=O)OCC1CO1` (stereo not given), the Potency entry in assay [1], in assay [2], in assay [3], in assay [4] and in assay [5] was “inactive” in each case.
Turning to `CCOc1cc(Oc2ccc(C(F)(F)F)cc2Cl)ccc1[N+](=O)[O-]`, the Potency entry in assay [1], in assay [2], in assay [3], in assay [4] and in assay [5] was “inactive” throughout.
For `O=C(NC(=O)c1c(F)cccc1F)Nc1ccc(Cl)cc1`, the Potency entry in assay [1], in assay [2], in assay [3] and in assay [4] was “inactive” throughout.
As for `CCCCN(CC)c1c([N+](=O)[O-])cc(C(F)(F)F)cc1[N+](=O)[O-]`, the Potency result in assay [1], in assay [2], in assay [3], in assay [4] and in assay [5] was “inactive” throughout.
On to `CN(C)C(=O)Nc1ccc(Cl)cc1`, for which the Potency entry in assay [1], in assay [2] and in assay [3] was “inactive” throughout.
Regarding `CCCCN(CCCC)N=O`, the Potency result in assay [1], in assay [2] and in assay [3] was “inactive” in each case.
In the case of `COP(=S)(OC)Oc1ccc([N+](=O)[O-])cc1`, the Potency result in assay [1], in assay [2], in assay [3], in assay [4] and in assay [5] was “inactive” each time.
Consider `COC(=O)c1sccc1S(=O)(=O)NC(=O)Nc1nc(C)nc(OC)n1`, for which the Potency entry in assay [1], in assay [2], in assay [3], in assay [4] and in assay [5] was “inactive” each time.
Take `CCN(CC)C(=O)/C(Cl)=C(\C)OP(=O)(OC)OC`: the Potency entry in assay [1], in assay [2], in assay [3], in assay [4] and in assay [5] was “inactive” in each case.
Consider `CCCCCCCCCCCOC(=O)c1ccccc1C(=O)OCCCCCCCCCCC`, for which the Potency result in assay [1], in assay [2], in assay [3], in assay [4] and in assay [5] was “inactive” each time.
For the molecule `Nc1c(Cl)cc([N+](=O)[O-])cc1Cl`, the Potency entry in assay [1], in assay [2], in assay [3], in assay [4] and in assay [5] was “inactive” throughout.
For the molecule `N#Cc1cc(Br)c(O)c(Br)c1`, the Potency entry in assay [1], in assay [3], in assay [4] and in assay [5] was “inactive” in each case. Moreover, the Potency in assay [2] was 11 µM (active) and 13.3 µM (active).
For the molecule `COP(=S)(OC)Oc1cc(Cl)c(Cl)cc1Cl`, the Potency entry in assay [1], in assay [2], in assay [3], in assay [4] and in assay [5] was “inactive” in each case.
Turning to `c1ccc(N=Nc2ccccc2)cc1`, the Potency result in assay [1], in assay [2], in assay [3], in assay [4] and in assay [5] was “inactive” each time.
Take `Oc1ccc(-c2ccccc2)cc1`: the Potency in assay [1] is 5.42 µM (active) and inactive. Further, the Potency result in assay [2], in assay [3] and in assay [4] was “inactive” each time.
In the case of `c1ccc(-c2cccc(-c3ccccc3)c2)cc1`, the Potency result in assay [1], in assay [2], in assay [3] and in assay [4] was “inactive” throughout. For the same molecule, in assay [5], the Potency is 6.93 µM (active) and 4.86 µM (active).
Consider `CC(C)(c1cc(Cl)c(O)c(Cl)c1)c1cc(Cl)c(O)c(Cl)c1`, for which the Potency result in assay [1], in assay [2] and in assay [3] was “inactive” each time.
Turning to `COc1ccc(C=O)cc1`, the Potency result in assay [1], in assay [2] and in assay [3] was “inactive” throughout.
Take `O=Cc1ccco1`: the Potency result in assay [1], in assay [2], in assay [3], in assay [4] and in assay [5] was “inactive” throughout.
For the molecule `C1=Cc2cccc3cccc1c23`, the Potency entry in assay [1], in assay [2], in assay [3], in assay [4] and in assay [5] was “inactive” throughout.
On to `CCOP(=S)(OCC)O/N=C(\C#N)c1ccccc1`, for which the Potency result in assay [1], in assay [2], in assay [3], in assay [4] and in assay [5] was “inactive” in each case.
`CCCCCc1cc(O)cc(O)c1`: the Potency result in assay [1], in assay [2] and in assay [3] was “inactive” throughout.
Consider `C=CCc1ccc(OC)cc1`, for which the Potency entry in assay [1], in assay [2] and in assay [3] was “inactive” each time.
Consider `N#CCCCl`, for which the Potency entry in assay [1], in assay [2], in assay [3], in assay [4] and in assay [5] was “inactive” throughout.
In the case of `c1nc[nH]n1`, the Potency result in assay [1], in assay [2] and in assay [3] was “inactive” each time.
Turning to `Nc1ccc(Cl)c(Cl)c1`, the Potency result in assay [1], in assay [2] and in assay [3] was “inactive” throughout.
`Brc1ccc(Oc2cc(Br)c(Br)cc2Br)c(Br)c1`: the Potency result in assay [1], in assay [3], in assay [4] and in assay [5] was “inactive” each time. In assay [2], the Potency was 17.4 µM (active).
With `CC1(C)C(C=C(Cl)Cl)C1C(=O)OC(C#N)c1cccc(Oc2ccccc2)c1` (stereo not given), the Potency entry in assay [1], in assay [2], in assay [3], in assay [4] and in assay [5] was “inactive” throughout.
On to `C=CC(=O)OCCO`, for which the Potency result in assay [1], in assay [2] and in assay [3] was “inactive” in each case.
In the case of `CCCCOCCOP(=O)(OCCOCCCC)OCCOCCCC`, the Potency entry in assay [1], in assay [2], in assay [3], in assay [4] and in assay [5] was “inactive” each time.
For the molecule `O=[N+]([O-])c1c(Cl)c(Cl)c(Cl)c(Cl)c1Cl`, in assay [1], the Potency is 6.89 µM (active) and inactive. Also, the Potency result in assay [3], in assay [4] and in assay [5] was “inactive” in each case.
